Reference: the supplement of paper PMC6805474

Tests used:
[1] = system: Schistosoma mansoni schistosomula (LE); assay: XTT viability relative to DMSO control; higher = more viable (less active); details: 72 h; 10 µM
Method: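 XTT/PMS was then added for a further 24 h (72 h total) and A450 was read. % viability = (sample - heat-killed control)/(DMSO control - heat-killed control) x 100, from duplicate wells in two independent experiments.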

[2] = system: Schistosoma mansoni schistosomula (NMRI); assay: phenotypic severity score (0-4); higher = more antischistosomal effect, active = 2 or more; details: 10 µM
[3] = system: Schistosoma mansoni schistosomula (Liberian); assay: drug effect (1 - score/DMSO control score) (fraction); higher = more antischistosomal effect, active = 0.5 or more; extreme values may be limits of the assay; details: 10 µM
Outline: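 Drug effect was calculated by comparing the mean score of the test wells with the mean score of the DMSO wells, and any negative value was set to zero. Duplicate wells of 50 Liberian-strain S. mansoni schistosomula, mechanically transformed from cercariae and pre-incubated at least 12 h, received 10 µM compound in Medium 199 with 5% FCS at 37 °C, 5% CO2, with 0.1% DMSO in the comparison wells. Visual scoring at 10× took place at 24, 48 and 72 h on a quarter-point scale from 3 (normal) to 0 (dead), and a plate counted only if its DMSO wells averaged at least 2.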
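Wherever phenotypic severity score (0-4) is given: visual microscopic scoring of shape, motility and density changes versus 0.5% DMSO solvent controls, one point per descriptor, degeneracy or death scored 4, mean of duplicate wells.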

Cc1cccc(NC(=O)c2cc(S(=O)(=O)N(C)c3ccc(F)cc3)ccc2Cl)n1
81%: XTT viability [1]
inactive: phenotypic severity score ([2]; 24 h) 0 | phenotypic severity score ([2]; 48 h) 0 | phenotypic severity score ([2]; 72 h) 0 | drug effect ([3]; 24 h) 0.05 | drug effect ([3]; 48 h) 0.135 | drug effect ([3]; 72 h) 0.222

CCOc1ccccc1C(=O)Nc1cccc(-c2nc3ncccn3c2C)c1
inactive: phenotypic severity score ([2]; 24 h) 0 | phenotypic severity score ([2]; 48 h) 0 | phenotypic severity score ([2]; 72 h) 0 | drug effect ([3]; 24 h) 0.0811 | drug effect ([3]; 48 h) 0.389
107%: XTT viability [1]
active: drug effect ([3]; 72 h) 0.625

O=C(NCc1ccco1)N1CCN(Cc2ccc(Cl)s2)CC1
93.6%: XTT viability [1]
inactive: phenotypic severity score ([2]; 24 h) 0 | phenotypic severity score ([2]; 48 h) 0 | phenotypic severity score ([2]; 72 h) 0 | drug effect ([3]; 24 h) 0.136 | drug effect ([3]; 48 h) 0.3 | drug effect ([3]; 72 h) 0.345

Cc1cc(C(=O)Nc2ccc(-c3ccccc3)cc2)no1
inactive: phenotypic severity score ([2]; 24 h) 0 | phenotypic severity score ([2]; 48 h) 0 | phenotypic severity score ([2]; 72 h) 0 | drug effect ([3]; 24 h) 0.1 | drug effect ([3]; 48 h) 0.0811 | drug effect ([3]; 72 h) 0.111
90.7%: XTT viability [1]

Cc1nn(C)cc1C(C)Nc1nncc(-c2ccc(C(F)(F)F)cc2)n1 (centres undefined)
77.5%: XTT viability [1]
inactive: phenotypic severity score ([2]; 24 h) 0 | phenotypic severity score ([2]; 48 h) 0 | phenotypic severity score ([2]; 72 h) 0 | drug effect ([3]; 24 h) 0.136 | drug effect ([3]; 48 h) 0.1 | drug effect ([3]; 72 h) 0.105

COc1ccc(-c2cc(NC(=O)c3ccc(F)cc3Cl)ccc2OC)cc1
89.7%: XTT viability [1]
inactive: phenotypic severity score ([2]; 24 h) 0 | phenotypic severity score ([2]; 48 h) 1 | phenotypic severity score ([2]; 72 h) 0 | drug effect ([3]; 24 h) 0.0909 | drug effect ([3]; 48 h) 0.25 | drug effect ([3]; 72 h) 0.236

O=C(C(Cc1c[nH]c2ccccc12)NS(=O)(=O)c1ccc(Cl)cc1)N1CCCCC1 (centres undefined)
96.4%: XTT viability [1]
inactive: phenotypic severity score ([2]; 24 h) 0 | phenotypic severity score ([2]; 48 h) 0 | phenotypic severity score ([2]; 72 h) 0 | drug effect ([3]; 24 h) 0.05 | drug effect ([3]; 48 h) 0.0811 | drug effect ([3]; 72 h) 0.111

CC[P](CC)(CC)=[Au][S][C@H]1O[C@@H](COC(C)=O)[C@H](OC(C)=O)[C@@H](OC(C)=O)[C@@H]1OC(C)=O
203%: XTT viability [1]
active: phenotypic severity score ([2]; 24 h) 4 | phenotypic severity score ([2]; 48 h) 4 | phenotypic severity score ([2]; 72 h) 4 | drug effect ([3]; 24 h) 1 | drug effect ([3]; 48 h) 1 | drug effect ([3]; 72 h) 1

O=C(NC1=NCCS1)c1sc2cc(F)ccc2c1Cl
inactive: phenotypic severity score ([2]; 24 h) 0 | phenotypic severity score ([2]; 48 h) 0 | phenotypic severity score ([2]; 72 h) 0 | drug effect ([3]; 24 h) 0.0909 | drug effect ([3]; 48 h) 0.1 | drug effect ([3]; 72 h) 0.0182
81%: XTT viability [1]

Cc1cc2nc(NC(=O)C(C)(C)C)nc(Cl)c2n1Cc1ccc(Cl)cc1
109%: XTT viability [1]
inactive: phenotypic severity score ([2]; 24 h) 0 | phenotypic severity score ([2]; 48 h) 0 | phenotypic severity score ([2]; 72 h) 0 | drug effect ([3]; 24 h) 0.136 | drug effect ([3]; 48 h) 0.4 | drug effect ([3]; 72 h) 0.345

CCc1c(C)nc(-n2nc(C)cc2NC(=O)c2ccccc2SC)[nH]c1=O
active: phenotypic severity score ([2]; 72 h) 3 | drug effect ([3]; 48 h) 0.95 | drug effect ([3]; 72 h) 1
-1.13%: XTT viability [1]
inactive: phenotypic severity score ([2]; 24 h) 0 | phenotypic severity score ([2]; 48 h) 1 | drug effect ([3]; 24 h) 0.273

CCOc1ccc2cc(-c3nn(CC4CCN(C)CC4)c4ncnc(N)c34)ccc2c1
44.3%: XTT viability [1]
inactive: phenotypic severity score ([2]; 24 h) 0 | phenotypic severity score ([2]; 48 h) 0 | phenotypic severity score ([2]; 72 h) 0 | drug effect ([3]; 24 h) 0.1 | drug effect ([3]; 48 h) 0.167 | drug effect ([3]; 72 h) 0.389

Clc1ccc(-n2cc(COc3ccnc4ccccc34)nn2)cc1
103%: XTT viability [1]
inactive: phenotypic severity score ([2]; 24 h) 0 | phenotypic severity score ([2]; 48 h) 0 | phenotypic severity score ([2]; 72 h) 0 | drug effect ([3]; 24 h) 0.105 | drug effect ([3]; 48 h) 0.389 | drug effect ([3]; 72 h) 0.312

CCc1nc2ccccc2n1CC(O)COc1cc(C)ccc1Cl (centres undefined)
106%: XTT viability [1]
inactive: phenotypic severity score ([2]; 24 h) 0 | phenotypic severity score ([2]; 48 h) 0 | phenotypic severity score ([2]; 72 h) 0 | drug effect ([3]; 24 h) 0.0909 | drug effect ([3]; 48 h) 0.25 | drug effect ([3]; 72 h) 0.236

Cc1ccc2[nH]c(C3CCCNC3)c(-c3ccncc3)c2c1 (centres undefined)
75.2%: XTT viability [1]
inactive: phenotypic severity score ([2]; 24 h) 0 | phenotypic severity score ([2]; 48 h) 0 | phenotypic severity score ([2]; 72 h) 0 | drug effect ([3]; 24 h) < 0 | drug effect ([3]; 48 h) < 0 | drug effect ([3]; 72 h) 0.111

Cc1nc(-c2cccc(NCc3ccccc3)c2)[nH]c1C
104%: XTT viability [1]
inactive: phenotypic severity score ([2]; 24 h) 0 | phenotypic severity score ([2]; 48 h) 0 | phenotypic severity score ([2]; 72 h) 0 | drug effect ([3]; 24 h) 0.1 | drug effect ([3]; 48 h) 0.111 | drug effect ([3]; 72 h) 0.25

O=C1N(Cc2cc3ccccc3s2)CC2CN(Cc3ccccc3)CCN12 (centres undefined)
inactive: phenotypic severity score ([2]; 24 h) 0 | phenotypic severity score ([2]; 48 h) 0 | phenotypic severity score ([2]; 72 h) 0 | drug effect ([3]; 24 h) 0.182 | drug effect ([3]; 48 h) 0.3 | drug effect ([3]; 72 h) 0.236
87.2%: XTT viability [1]

C[C@H]1COc2c(N3CCN(C)CC3)c(F)cc3c(=O)c(C(=O)O)cn1c23
67.9%: XTT viability [1]
inactive: phenotypic severity score ([2]; 24 h) 0 | phenotypic severity score ([2]; 48 h) 0 | phenotypic severity score ([2]; 72 h) 0 | drug effect ([3]; 24 h) 0.0455 | drug effect ([3]; 48 h) 0.05 | drug effect ([3]; 72 h) 0.0526

COc1ccc(C(=N)N)cc1-c1cn(-c2ccc(C(=N)N)cc2)nn1
69.3%: XTT viability [1]
inactive: phenotypic severity score ([2]; 24 h) 0 | phenotypic severity score ([2]; 48 h) 0 | phenotypic severity score ([2]; 72 h) 0 | drug effect ([3]; 24 h) 0.05 | drug effect ([3]; 48 h) 0.0811 | drug effect ([3]; 72 h) 0.0909

c1ccc(-c2nc(NC3CCCCC3)cc(C3CC3)n2)nc1
inactive: phenotypic severity score ([2]; 24 h) 0 | phenotypic severity score ([2]; 48 h) 0 | phenotypic severity score ([2]; 72 h) 0 | drug effect ([3]; 24 h) < 0 | drug effect ([3]; 48 h) 0.0811 | drug effect ([3]; 72 h) 0.152
16.4%: XTT viability [1]

Cc1nc(-c2ccccn2)nc(N(C)CCc2ccccc2)c1Cl
20.7%: XTT viability [1]
active: phenotypic severity score ([2]; 48 h) 4 | phenotypic severity score ([2]; 72 h) 4 | drug effect ([3]; 72 h) 0.697
inactive: phenotypic severity score ([2]; 24 h) 1 | drug effect ([3]; 24 h) < 0 | drug effect ([3]; 48 h) 0.189

Cc1[nH]c2ccccc2c1C(c1cccs1)N1CCN(C)CC1 (centres undefined)
active: phenotypic severity score ([2]; 24 h) 3 | phenotypic severity score ([2]; 48 h) 4 | phenotypic severity score ([2]; 72 h) 4 | drug effect ([3]; 24 h) 1 | drug effect ([3]; 48 h) 1 | drug effect ([3]; 72 h) 1
6.43%: XTT viability [1]
